Assay results taken from PubChem BioAssay AID686978 (National Center for Advancing Translational Sciences (NCATS), 2013).
About 64,000 (15%) of roughly 420,000 compounds were called active. Inconclusive results (about 27%) are left out. The call rests on the fitted dose curve; in most records, active means well fitted inhibition curve with a large enough effect; inconclusive means small, poorly fitted or top-dose-only effect; inactive means flat fitted curve, though single readings scatter. Not all results are given here. Entries that show only a call come without a potency.
Potency means the concentration at half of the fitted maximal effect.

Test: qHTS for Inhibitors of human tyrosyl-DNA phosphodiesterase 1 (TDP1): qHTS in cells in absence of CPT; further: nearly all actives have a fitted effect of over 55% in size
Details: DT40 Tdp1-/- hTDP1 cells, no CPT, ATP luminescence, 48 h; activity change, negative = growth inhibition: at 46.2 µM (top of the series)
Outline: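 A cellular qHTS used chicken DT40 cells lacking endogenous Tdp1 but carrying stably transfected human TDP1. Compounds were applied without camptothecin, and cell growth kinetics were judged by ATP-dependent luminescence after ≥48 hr.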
For `O=c1c2ccccc2nc(CSc2nnnn2-c2ccccc2)n1-c1ccccc1`, the Potency was “inactive”.
In the case of `Cc1n[nH]c(=O)c2c(NC(=O)CSc3cc(Cl)ccc3Cl)oc(C)c12`, the Potency is reported as “inactive”.
In the case of `Cc1ccc(C)c(S(=O)(=O)N2CCCOC2CNC(=O)C(=O)NC2CCCCC2)c1` (stereo unspecified), the Potency is reported as “inactive”.
For `COc1cccc(/C=N/Nc2ncc(C(F)(F)F)cc2Cl)c1O`, the Potency was 4.11 µM (active).
With `COc1cccc(C(=O)Nc2cc3c(cc2Br)OCCCO3)c1` the Potency was “inactive”.
For `COc1ccc([N+](=O)[O-])cc1-c1nc2ccccc2nc1-c1ccccc1`, the Potency was “inactive”.
For `C[C@H](NS(=O)(=O)c1ccc(Cl)cc1)C(=O)OCC(=O)N1CCOCC1`, the Potency was “inactive”.
For `Cc1ccc(C(=O)OCC(=O)NC(=O)Cc2ccccc2)c(O)c1`, the Potency was “inactive”.
In the case of `C=CCc1cccc2cc(C(=O)N3CCN(C(=O)OCC)CC3)c(=O)oc12`, the Potency is reported as “inactive”.
In the case of `Cc1ccc(S(=O)(=O)N(CC(=O)Nc2cccc([N+](=O)[O-])c2)Cc2ccc(Cl)cc2)cc1`, the Potency is reported as 25.9 µM (active).
For `O=C(NCCN1C(=O)C2C3C=CC(C3)C2C1=O)Nc1ccccn1` (stereo unspecified), the Potency was “inactive”.
For `CCOC(=O)N1CCN(C(=O)COC(=O)c2cccc(S(C)(=O)=O)c2)CC1`, the Potency was “inactive”.
For `O=C(Nc1ccc(C(=O)OCc2cc(=O)n3nc(C4CC4)sc3n2)cc1)c1ccc(F)cc1`, the Potency was “inactive”.
In the case of `Cc1nc2c(OCc3cccc(Cl)c3)cccn2c1N(C)CC1CC1`, the Potency is reported as 20.6 µM (active).
In the case of `CC1(C(=O)NS(=O)(=O)c2cccc(OC(F)F)c2)CCN1C(=O)COc1ccc(Cl)cc1` (stereo unspecified), the Potency is reported as “inactive”.
In the case of `NC(=O)CCCC1=NS(=O)(=O)c2ccccc2N1`, the Potency is reported as “inactive”.
In the case of `Cc1ccc(C(=O)Nc2nc3ccc(Cl)cc3s2)o1`, the Potency is reported as “inactive”.
With `CC(OC(=O)c1cccnc1Cl)C(=O)NC1CCCCC1` (stereo unspecified) the Potency was “inactive”.
For `COc1cccc(OCC(O)CN2CCN(CCO)CC2)c1` (stereo unspecified), the Potency was “inactive”.
With `Cc1ccc(-c2nnc(CN3CCN(C)CC3)o2)cc1` the Potency was “inactive”.
With `Cc1ccc2c(c1)N(C(=O)Nc1ccc(Br)cc1F)CCO2` the Potency was “inactive”.
With `NS(=O)(=O)c1ccc(CNC(=O)c2cccc(S(=O)(=O)N3CCc4ccccc43)c2)cc1` the Potency was 9.2 µM (active).
In the case of `Cc1cc([N+](=O)[O-])ccc1NC(=O)c1ccc(NC(=O)C(C)C)cc1`, the Potency is reported as 18.4 µM (active).
In the case of `CCCS(=O)(=O)NC(=O)C1(C)CCN(C(=O)c2sccc2C)C1` (stereo unspecified), the Potency is reported as “inactive”.
For `Cc1nnc(SCC(=O)Nc2cccc(N)c2)n1-c1ccccc1`, the Potency was “inactive”.
With `CCOC(=O)N1CCN(C(=O)CSc2nc(C)nc3c2c(=O)n(C)c(=O)n3C)CC1` the Potency was “inactive”.
For `Cc1ccnc(NC(=O)CCC(=O)N(CC(=O)NCCc2ccccc2)Cc2cccs2)c1`, the Potency was “inactive”.
For `CC1(C)CC(=O)C=C(NCCCN2CCCC2=O)C1`, the Potency was “inactive”.
With `COc1ccc(CN2CC[C@H]3C=CC[C@@H](C(=O)N4CCOCC4)[C@H]3C2=O)cc1OC` the Potency was “inactive”.
With `COc1ccc(S(=O)(=O)N2CCOCC2)cc1NC(=O)Cc1coc2cc(C)ccc12` the Potency was “inactive”.
For `O=C(O)c1ccccc1C(=O)NC1=NN(c2ccccc2)CC1`, the Potency was “inactive”.
